# In PubChem BioAssay (Tox21):
# A number with no mark means an inactive call. Results filed as inconclusive are left out. Where a call stands in place of a potency, no number is given. Active and inactive are the calls of the source. Unless noted, calls come from the whole dose curve.
# Experiments:
# [1] = Nuclear factor erythroid 2-related factor 2/antioxidant responsive element (Nrf2/ARE) small molecule agonists: qHTS cell viability counter screen in human keratinocytes (AID 1919968; active = well fitted curve in the direction sought with a large enough effect in the repeat runs; an effect the other way counts as inactive or inconclusive; note: nearly all actives have a fitted effect of over 55% in size; note: potency is the fitted concentration of half-maximal effect)
# Procedure, shortened: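 Parallel cytotoxicity read: KeratinoSens HaCaT cells, compound treatment 23 h, viability by CellTiter-Fluor fluorescence 1 h post-reagent.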
# [2] = biological target: Gonadotropin-releasing hormone receptor (Homo sapiens) (UniProt P30968); assay: Human gonadotropin-releasing hormone receptor (GnRHR) small molecule agonists, calcium flux assay in GnRHR-HEK293 cells (AID 1920063); note: nearly all actives have a fitted effect of over 35% in size; note: potency is the fitted concentration of half-maximal effect
# Procedure, shortened: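 Calcium flux, agonist mode, human GnRHR stably integrated in HEK293; dye 1 h at 37 C before compound; Ex/Em=480/540 kinetic read, 3 min; 15 concentrations, triplicate.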
# [3] = G protein-coupled receptor (GPCR) small molecule agonists, calcium flux assay: HEK293 wild type cell line counter screen (AID 1920065)
# Procedure, shortened: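 Non-specific calcium responders were flagged by adding DMSO-dissolved compounds to dye-loaded cells and reading 480/540 nm fluorescence each second for 3 min; ATP served as positive control.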
# [4] = p53 small molecule agonists, cell-based qHTS assay with human liver microsomes: qHTS cell viability counter screen (AID 1963579); note: nearly all actives have a fitted effect of over 45% in size; note: potency is the fitted concentration of half-maximal effect
# Procedure, shortened: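 p53RE-bla cells, 4,000/well, dosed 5 hours after plating, with human liver microsomes (0.5 mg/mL final) plus NADPH (0.5 mg/mL final), 16 hours at 37 C. Viability read as CellTiter-Glo luminescence after 30 min at room temperature.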
# [5] = p53 small molecule agonists, cell-based qHTS assay with rat liver microsomes: qHTS cell viability counter screen (AID 1963580); note: nearly all actives have a fitted effect of over 45% in size; note: potency is the fitted concentration of half-maximal effect
# Procedure, shortened: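 Cytotoxicity counter screen: intracellular ATP measured by CellTiter-Glo luminescence in the same wells as the beta-lactamase reporter read, on HCT-116 p53RE-bla cells exposed 16 h at 37 C to compounds with rat liver microsomes and NADPH, each 0.5 mg/mL final.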
# [6] = p53 small molecule agonists, cell-based qHTS assay (AID 1963582; active = well fitted activation curve with a large enough effect in the signal ratio in the repeat runs, not every such curve was filed as active; the % refers to the signal ratio)
# Procedure, shortened: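 Beta-lactamase reporter cells (p53RE-bla) treated with compounds for 16 h at 37 C; FRET substrate, 2 h, room temperature; fluorescence intensity.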
# [7] = biological target: 5-hydroxytryptamine receptor 2A (Homo sapiens) (UniProt P28223); assay: 5-hydroxytryptamine receptor 2A (HTR2A) small molecule antagonists, cell-based qHTS assay (AID 1963586); note: nearly all actives have a fitted effect of over 45% in size
# Procedure, shortened: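 CHO cells stably expressing human HTR2A were plated for 18 h at 37 C, then loaded with calcium dye for 1 h. Compounds were preincubated 5 min at room temperature before DOI (4 nM solution) was added. Kinetic fluorescence was read for 3 min.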
# [8] = biological target: 5-hydroxytryptamine receptor 2A (Homo sapiens) (UniProt P28223); assay: 5-hydroxytryptamine receptor 2A (HTR2A) small molecule agonists, cell-based qHTS assay (AID 1963587); note: nearly all actives have a fitted effect of over 30% in size; note: potency is the fitted concentration of half-maximal effect
# Procedure, shortened: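 CHO cells stably expressing human HTR2A, plated 18 h, loaded with calcium dye 1 h at 37 C. Agonist mode: compounds added and intracellular calcium fluorescence recorded kinetically for 2 min at 1 sec intervals.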
# [9] = biological target: Muscarinic acetylcholine receptor M1 (Homo sapiens) (UniProt P11229); assay: Cholinergic receptor muscarinic 1 (CHRM1) small molecule antagonists, cell-based qHTS assay (AID 1963588); note: nearly all actives have a fitted effect of over 40% in size; note: potency is the fitted concentration of half-maximal effect
# Procedure, shortened: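 Compounds were tested at 15 concentrations in three independent runs. Dye-loaded CHRM1-CHO cells were exposed 5 min at room temperature before stimulation by acetylcholine added at 50nM. Intracellular calcium was read kinetically on FDSS for 3 min.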
# [10] = biological target: Muscarinic acetylcholine receptor M1 (Homo sapiens) (UniProt P11229); assay: Cholinergic receptor muscarinic 1 (CHRM1) small molecule agonists, cell-based qHTS assay (AID 1963589); note: nearly all actives have a fitted effect of over 35% in size
# Procedure, shortened: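 qHTS, 15-point titration, 3 independent runs: compounds pin-transferred onto dye-loaded CHRM1-CHO cells (human M1), calcium fluorescence followed every second to detect agonism.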
# [11] = cAMP Responsive Elements (CRE) small molecule agonists, cell-based qHTS assay (AID 1963590)
# Procedure, shortened: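 Quantitative HTS for CRE agonists: HEK 293T CRE-bla cells, overnight plating, 3 h compound incubation at 37 C/5% CO2, then 2 h room-temperature LiveBLAzer B/G FRET substrate loading.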
# [12] = cAMP Responsive Elements (CRE) small molecule antagonists, cell-based qHTS assay (AID 1963591; active = well fitted inhibition curve with a large enough effect in the signal ratio in the repeat runs, not every such curve was filed as active; the % refers to the signal ratio; note: potency is the fitted concentration of half-maximal effect)
# Procedure, shortened: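 Fluorescence intensity from cleaved LiveBLAzer B/G substrate (2 h, room temperature) quantified CRE-bla activity in HEK 293T cells exposed 3 h to compound with 0.25 uM final NKH477.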
# [13] = biological target: Beta-2 adrenergic receptor (Homo sapiens) (UniProt P07550); assay: Adrenergic beta2 receptor (ADRB2) small molecule antagonists, cell-based qHTS assay (AID 1963592); note: series mostly up to about 92 µM; nearly all actives have a fitted effect of over 50% in size
# Procedure, shortened: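 Assay format: CHO-ADRB2 cells, 18-20hr seeding at 37C/5% CO2, then compound plus 1nM isoproterenol agonist mix for 0.5hr RT. Homogeneous time-resolved fluorescence cAMP detection after 1hr, expressed as 665/615 nm ratio.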
# [14] = biological target: Beta-2 adrenergic receptor (Homo sapiens) (UniProt P07550); assay: Adrenergic beta2 receptor (ADRB2) small molecule agonists, cell-based qHTS assay (AID 1963593);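 note: CHO cells stably overexpressing human ADRB2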
# Procedure, shortened: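 CHO cells stably over-expressing ADRB2 were plated overnight at 37C, then dosed with compounds plus a stimulation mix containing 100uM IBMX and 25uM Ro-20-1724 for 0.5hr at room temperature. cAMP was measured by HTRF competition, 1hr.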
# [15] = biological target: D(2) dopamine receptor (Homo sapiens) (UniProt P14416); assay: Dopamine D2 receptor (DRD2) small molecule agonists, cell-based qHTS assay (AID 1963594); note: nearly all actives have a fitted effect of over 35% in size; note: potency is the fitted concentration of half-maximal effect
# Procedure, shortened: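 HEK293 cells stably expressing human DRD2, pre-treated with PDE inhibitor Ro20-1724 (0.1 mM final) and compound 10 min at room temperature, then stimulated with NKH477 (200nM […]) for 30 min. cAMP read by HTRF (665/620 nm).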
# [16] = p53 small molecule agonists, cell-based qHTS assay: qHTS cell viability counter screen (AID 1963581); note: nearly all actives have a fitted effect of over 45% in size; note: potency is the fitted concentration of half-maximal effect
# Procedure, shortened: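 Multiplexed with the reporter read, a CellTiter-Glo step (30 min, room temperature) gauges ATP-based viability of HCT-116 p53RE-bla cells after 16 h compound incubation at 37 C.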
# [17] = biological target: D(2) dopamine receptor (Homo sapiens) (UniProt P14416); assay: Dopamine D2 receptor (DRD2) small molecule antagonists, cell-based qHTS assay (AID 1963595; active = well fitted inhibition curve with a large enough effect in the signal ratio in the repeat runs, with a control signal flat; the % refers to the signal ratio; note: potency is the fitted concentration of half-maximal effect)
# Procedure, shortened: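 Antagonism was scored as restored cAMP in HEK293-DRD2 cells. These cells were stimulated with 200 nM NKH477 and 12 nM quinpirole for 30 min at room temperature, in the presence of 0.1 mM Ro20-1724.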
# [18] = p53 small molecule agonists, cell-based qHTS assay with rat liver microsomes (AID 1963578)
# Procedure, shortened: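 p53RE-bla cells, 4,000/well, pre-incubated 5 h, then given compounds plus rat liver microsomes (0.5 mg/mL final) and NADPH (0.5 mg/mL final). Incubation 16 h at 37 C; beta-lactamase reporter read by LiveBLAzer fluorescence after 2 h at room temperature.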
# [19] = biological target: KiSS-1 receptor (Homo sapiens) (UniProt Q969F8); assay: Human kisspeptin (KISS1R) small molecule agonists, calcium flux assay in KISS1R-HEK293 cells (AID 1920064; active = well fitted curve in the direction sought with a large enough effect in the repeat runs; an effect the other way counts as inactive or inconclusive)
# Procedure, shortened: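 Triplicate 15-concentration series were applied to dye-loaded human KISS1R HEK293 cells, and agonist-evoked calcium fluorescence was captured for 3 min.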
# [20] = p53 small molecule agonists, cell-based qHTS assay with human liver microsomes (AID 1963577)
# Procedure, shortened: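 p53RE-bla cells, 4,000/well, compound added after 5 h, with human liver microsomes 0.5 mg/mL and NADPH 0.5 mg/mL final; 16 h at 37 C, then LiveBLAzer 2 h RT, fluorescence.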
# Chain of 5-hydroxytryptamine receptor 2A (Homo sapiens) (P28223 whole entry, looked up): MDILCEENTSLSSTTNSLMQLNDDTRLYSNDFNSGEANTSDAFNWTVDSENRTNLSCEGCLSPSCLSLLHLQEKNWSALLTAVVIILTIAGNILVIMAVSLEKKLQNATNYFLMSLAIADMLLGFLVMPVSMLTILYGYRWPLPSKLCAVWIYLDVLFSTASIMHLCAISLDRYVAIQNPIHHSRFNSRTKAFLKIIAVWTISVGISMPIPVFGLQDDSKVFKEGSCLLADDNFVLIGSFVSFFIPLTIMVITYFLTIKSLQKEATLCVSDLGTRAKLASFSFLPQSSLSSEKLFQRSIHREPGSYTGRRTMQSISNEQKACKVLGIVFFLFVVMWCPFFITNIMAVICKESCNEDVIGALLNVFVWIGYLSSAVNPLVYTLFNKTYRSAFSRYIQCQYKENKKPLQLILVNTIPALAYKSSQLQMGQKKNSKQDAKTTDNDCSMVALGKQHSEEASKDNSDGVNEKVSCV
# Chain of Beta-2 adrenergic receptor (Homo sapiens) (P07550 whole entry, looked up): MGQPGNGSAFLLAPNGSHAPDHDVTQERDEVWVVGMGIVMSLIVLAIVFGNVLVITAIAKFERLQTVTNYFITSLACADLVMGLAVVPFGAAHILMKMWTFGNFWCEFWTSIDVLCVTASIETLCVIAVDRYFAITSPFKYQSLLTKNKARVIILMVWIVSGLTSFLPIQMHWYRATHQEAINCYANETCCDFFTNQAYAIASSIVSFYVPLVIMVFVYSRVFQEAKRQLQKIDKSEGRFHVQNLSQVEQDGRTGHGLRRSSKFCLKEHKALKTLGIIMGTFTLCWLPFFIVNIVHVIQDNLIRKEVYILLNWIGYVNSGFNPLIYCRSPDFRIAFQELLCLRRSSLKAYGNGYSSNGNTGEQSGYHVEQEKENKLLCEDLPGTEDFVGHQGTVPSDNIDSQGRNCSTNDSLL
# Chain of D(2) dopamine receptor (Homo sapiens) (P14416 whole entry, looked up): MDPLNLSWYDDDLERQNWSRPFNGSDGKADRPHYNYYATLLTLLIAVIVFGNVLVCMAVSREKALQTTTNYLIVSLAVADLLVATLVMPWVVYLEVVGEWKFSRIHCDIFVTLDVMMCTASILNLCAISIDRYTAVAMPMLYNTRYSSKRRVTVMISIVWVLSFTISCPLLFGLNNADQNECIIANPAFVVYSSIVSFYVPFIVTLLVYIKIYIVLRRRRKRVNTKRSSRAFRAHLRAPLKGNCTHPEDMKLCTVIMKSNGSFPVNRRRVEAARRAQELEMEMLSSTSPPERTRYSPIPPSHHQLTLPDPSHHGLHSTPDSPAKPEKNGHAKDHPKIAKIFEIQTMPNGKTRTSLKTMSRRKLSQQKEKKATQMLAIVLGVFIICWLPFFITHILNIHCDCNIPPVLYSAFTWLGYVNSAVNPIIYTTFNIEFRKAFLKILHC
# Chain of Gonadotropin-releasing hormone receptor (Homo sapiens) (P30968 whole entry, looked up): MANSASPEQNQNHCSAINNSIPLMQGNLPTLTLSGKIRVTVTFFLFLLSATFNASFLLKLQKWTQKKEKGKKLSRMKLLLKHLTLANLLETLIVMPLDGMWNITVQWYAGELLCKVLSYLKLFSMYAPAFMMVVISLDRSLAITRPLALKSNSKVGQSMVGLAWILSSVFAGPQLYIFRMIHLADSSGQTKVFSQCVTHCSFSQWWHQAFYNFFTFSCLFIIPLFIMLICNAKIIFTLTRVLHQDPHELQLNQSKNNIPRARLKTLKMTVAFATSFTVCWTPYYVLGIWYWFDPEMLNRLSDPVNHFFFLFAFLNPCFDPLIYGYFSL
# Chain of Muscarinic acetylcholine receptor M1 (Homo sapiens) (P11229 whole entry, looked up): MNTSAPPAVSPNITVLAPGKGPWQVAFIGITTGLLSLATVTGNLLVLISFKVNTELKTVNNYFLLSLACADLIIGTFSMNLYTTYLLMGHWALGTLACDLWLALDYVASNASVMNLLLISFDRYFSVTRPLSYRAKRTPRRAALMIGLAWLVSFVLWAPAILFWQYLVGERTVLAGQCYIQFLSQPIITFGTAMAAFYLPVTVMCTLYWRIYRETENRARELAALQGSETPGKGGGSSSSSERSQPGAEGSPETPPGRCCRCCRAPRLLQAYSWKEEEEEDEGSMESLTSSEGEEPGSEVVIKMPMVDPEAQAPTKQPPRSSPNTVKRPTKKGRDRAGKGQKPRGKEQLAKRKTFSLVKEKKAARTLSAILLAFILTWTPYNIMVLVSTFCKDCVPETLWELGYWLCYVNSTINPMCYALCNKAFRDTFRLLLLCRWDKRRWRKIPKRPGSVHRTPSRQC
# Chain of KiSS-1 receptor (Homo sapiens) (Q969F8 whole entry, looked up): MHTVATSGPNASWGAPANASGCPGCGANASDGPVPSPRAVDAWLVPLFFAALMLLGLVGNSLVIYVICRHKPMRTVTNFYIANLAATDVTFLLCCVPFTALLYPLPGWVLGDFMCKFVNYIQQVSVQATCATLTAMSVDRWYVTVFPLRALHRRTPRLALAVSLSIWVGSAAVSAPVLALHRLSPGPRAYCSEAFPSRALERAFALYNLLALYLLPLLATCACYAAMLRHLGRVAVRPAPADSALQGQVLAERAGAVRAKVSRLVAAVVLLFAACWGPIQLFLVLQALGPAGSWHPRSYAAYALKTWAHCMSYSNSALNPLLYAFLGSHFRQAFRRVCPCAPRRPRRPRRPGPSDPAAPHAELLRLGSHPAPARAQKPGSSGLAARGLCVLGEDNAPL
smiles,measurement,setting,value
CC1N=C(N)OC1c1ccccc1 (stereo unspecified),Potency,[1],inactive
same,Potency,[2],inactive
same,Potency,[3],inactive
same,Potency,[4],inactive
same,Potency,[5],inactive
same,Potency,[6],inactive
same,Potency,[7],inactive
same,Potency,[8],inactive
same,Potency,[9],inactive
same,Potency,[10],inactive
same,Potency,[11],inactive
same,Potency,[12],inactive
same,Potency,[13],inactive
same,Potency,[14],inactive
same,Potency,[15],inactive
CC(=O)[O-].CC(=O)[O-].[Hg+2],Potency,[1],3.06 µM (active)
same,Potency,[2],38.9 µM (active)
same,Potency,[3],inactive
same,Potency,[4],3.63 µM (active)
same,Potency,[5],16.2 µM (active)
same,Potency,[16],7.25 µM (active)
same,Potency,[7],inactive
same,Potency,[8],49 µM (active)
same,Potency,[9],21.1 µM (active)
same,Potency,[15],14.2 µM (active)
same,Potency,[17],5.45 µM (active)
C=CCOC(=O)C(C)(C)OC(=O)c1cc(-n2c(=O)cc(C(F)(F)F)n(C)c2=O)ccc1Cl,Potency,[1],inactive
same,Potency,[2],inactive
same,Potency,[3],inactive
same,Potency,[18],inactive
same,Potency,[4],inactive
same,Potency,[5],inactive
same,Potency,[16],inactive
same,Potency,[6],inactive
same,Potency,[7],inactive
same,Potency,[8],inactive
same,Potency,[9],inactive
same,Potency,[10],inactive
same,Potency,[11],inactive
same,Potency,[13],inactive
same,Potency,[14],inactive
same,Potency,[15],inactive
same,Potency,[17],inactive
Clc1ccc(-c2ccc(Cl)c(Cl)c2Cl)c(Cl)c1Cl,Potency,[1],51.9 µM (active)
same,Potency,[2],inactive
same,Potency,[3],inactive
same,Potency,[18],inactive
same,Potency,[4],inactive
same,Potency,[5],inactive
same,Potency,[16],inactive
same,Potency,[7],inactive
same,Potency,[8],inactive
same,Potency,[9],inactive
same,Potency,[12],inactive
same,Potency,[13],inactive
same,Potency,[17],inactive
O=S(=O)(Cl)c1ccccc1,Potency,[1],inactive
same,Potency,[2],inactive
same,Potency,[3],inactive
same,Potency,[4],inactive
same,Potency,[5],inactive
same,Potency,[16],inactive
same,Potency,[7],inactive
same,Potency,[8],inactive
same,Potency,[9],inactive
same,Potency,[10],inactive
same,Potency,[11],inactive
same,Potency,[12],inactive
same,Potency,[13],inactive
same,Potency,[14],inactive
same,Potency,[15],inactive
same,Potency,[17],inactive
COc1cccc2c1C(=O)c1c(O)c3c(c(O)c1C2=O)C[C@@](O)(C(=O)CO)CC3OC1CC(N2CCOC(OC)C2)C(O)C(C)O1 (stereo partly specified),Potency,[1],7.5 µM (active)
same,Potency,[19],inactive
same,Potency,[3],inactive
same,Potency,[20],inactive
same,Potency,[18],inactive
same,Potency,[7],inactive
same,Potency,[8],16.9 µM (active)
same,Potency,[9],inactive
same,Potency,[10],inactive
same,Potency,[12],1.19 µM (active)
same,Potency,[13],inactive
same,Potency,[14],inactive
[Cl][Sn]([c]1ccccc1)([c]1ccccc1)[c]1ccccc1,Potency,[1],1.03 µM (active)
same,activation,[19],2.74% [at 15.8 µM]
same,activation,[18],-5.37% [at 13.6 µM]
same,Potency,[4],6.14 µM (active)
same,Potency,[5],6.14 µM (active)
same,"activity, negative = inhibition",[7],-29.3% [at 12.7 µM]
same,Potency,[8],10.4 µM (active)
same,"activity, negative = inhibition",[9],-4.75% [at 12.6 µM]
same,activation,[10],2.71% [at 15.8 µM]
same,activation,[15],8.68% [at 19 µM]
CCOP(=S)(OCC)SC(CCl)N1C(=O)c2ccccc2C1=O (stereo unspecified),Potency,[1],inactive
same,Potency,[2],inactive
same,Potency,[4],inactive
same,Potency,[16],inactive
same,Potency,[7],inactive
same,Potency,[8],inactive
same,Potency,[10],inactive
same,Potency,[15],inactive
same,Potency,[17],inactive
O=C(O)c1ccccc1C(=O)Nc1cccc2ccccc12,Potency,[1],inactive
same,Potency,[19],inactive
same,Potency,[3],inactive
same,Potency,[18],inactive
same,Potency,[4],inactive
same,Potency,[5],inactive
same,Potency,[16],inactive
same,Potency,[6],inactive
same,Potency,[7],inactive
same,Potency,[8],inactive
same,Potency,[9],inactive
same,Potency,[10],inactive
same,Potency,[11],inactive
same,Potency,[12],inactive
same,Potency,[13],inactive
same,Potency,[15],inactive
same,Potency,[17],inactive
CCOC(=O)N(C)C(=O)CSP(=S)(OCC)OCC,Potency,[1],inactive
same,Potency,[19],inactive
same,Potency,[3],inactive
same,Potency,[20],inactive
same,Potency,[18],inactive
same,Potency,[4],inactive
same,Potency,[5],inactive
same,Potency,[16],inactive
same,Potency,[6],inactive
same,Potency,[7],inactive
same,Potency,[8],inactive
same,Potency,[10],inactive
same,Potency,[11],inactive
same,Potency,[13],inactive
same,Potency,[15],inactive
same,Potency,[17],inactive
CC(=O)[O-].CC(=O)[O-].[Co+2],Potency,[1],inactive
same,Potency,[19],inactive
same,Potency,[3],inactive
same,Potency,[4],inactive
same,Potency,[16],inactive
same,Potency,[7],inactive
same,Potency,[8],inactive
same,Potency,[9],inactive
same,Potency,[10],inactive
same,Potency,[11],inactive
same,Potency,[12],inactive
same,Potency,[13],inactive
same,Potency,[15],inactive
same,Potency,[17],inactive
CCCC(Cn1cncn1)c1ccc(Cl)cc1Cl (stereo unspecified),Potency,[1],inactive
same,Potency,[19],inactive
same,Potency,[3],inactive
same,Potency,[20],inactive
same,Potency,[18],inactive
same,Potency,[4],inactive
same,Potency,[5],inactive
same,Potency,[7],inactive
same,Potency,[13],inactive
same,Potency,[15],inactive
C=CCC1=C(C)C(OC(=O)C2C(C=C(C)C)C2(C)C)CC1=O (stereo unspecified),Potency,[1],34.4 µM (active)
same,Potency,[19],inactive
same,Potency,[3],inactive
same,Potency,[18],inactive
same,Potency,[16],28.9 µM (active)
same,Potency,[8],inactive
same,Potency,[10],inactive
same,Potency,[13],inactive
same,Potency,[17],57.8 µM (active)
C#CCN1C(=O)COc2cc(F)c(N3C(=O)C4=C(CCCC4)C3=O)cc21,Potency,[1],inactive
same,Potency,[19],inactive
same,Potency,[3],inactive
same,Potency,[4],inactive
same,Potency,[16],inactive
same,Potency,[7],inactive
same,Potency,[8],inactive
same,Potency,[10],inactive
same,Potency,[12],inactive
same,Potency,[13],inactive
same,Potency,[14],inactive
same,Potency,[17],inactive
